Laboratory results as given in PubChem BioAssay AID1159580 (chemical genetic matrix, 2015).
Hit rate of the full screen: of about 5,500 compounds, about 2,000 (36%) were called active. Not shown: some 18% with an inconclusive outcome. This is one part of the list. A number with no mark means an inactive call. Rule as the data show it: active = normalized growth mostly below about 0.91 (no sharp cut-off); inconclusive = no clear call, values can overlap the other calls; inactive = mostly above about 0.92.

Assay: chemical genetic growth profiling, strain panel (AID 1159580);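 also: tested at 20 µM; growth read once vehicle control cultures reached saturation at 30 °C; 1 = growth at the plate median or of vehicle wells; lower values mean less growth of the strain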
Conditions: growth OD

CO[C@@H]1C[C@@H](C[C@H]2CC[C@H](C)[C@H]([C@@H](C)C(=O)O)O2)O[C@]2(O[C@](C)([C@H]3CC[C@@](C)(C4O[C@@H](C5O[C@@](O)(CO)[C@H](C)C[C@@H]5C)C[C@@H]4C)O3)C[C@H]2C)[C@@H]1C (stereo partly specified)
normalized growth (S. cerevisiae deletion strains, locus YAL013W, strain DEP1, active compounds read low): 1.03
normalized growth (S. cerevisiae deletion strains, locus YBR021W, strain FUR4, active compounds read low): 1.19 [resistant] (active)
normalized growth (S. cerevisiae deletion strains, locus YBR229C, strain ROT2, active compounds read low): 1.04
normalized growth (S. cerevisiae deletion strains, locus YCL029C, strain bik1, active compounds read low): 0.955
normalized growth (S. cerevisiae deletion strains, locus YDL035C, strain GPR1, active compounds read low): 1.03
normalized growth (S. cerevisiae deletion strains, locus YDL074C, strain BRE1, active compounds read low): 1.01
normalized growth (S. cerevisiae deletion strains, locus YDL101C, strain DUN1, active compounds read low): 1.01
normalized growth (S. cerevisiae deletion strains, locus YDL134C, strain PPH21, active compounds read low): 1.01
normalized growth (S. cerevisiae deletion strains, locus YDL185W, strain tfp1, active compounds read low): 0.99
normalized growth (S. cerevisiae deletion strains, locus YDL192W, strain arf1, active compounds read low): 0.961
normalized growth (S. cerevisiae deletion strains, locus YDR101C, strain arx1, active compounds read low): 0.977
normalized growth (S. cerevisiae deletion strains, locus YDR150W, strain NUM1, active compounds read low): 1.04
normalized growth (S. cerevisiae deletion strains, locus YDR162C, strain NBP2, active compounds read low): 1.01
normalized growth (S. cerevisiae deletion strains, locus YDR318W, strain mcm21, active compounds read low): 0.966
normalized growth (S. cerevisiae deletion strains, locus YDR388W, active compounds read low): 0.981
normalized growth (S. cerevisiae deletion strains, locus YDR502C, strain sam2, active compounds read low): 0.99
normalized growth (S. cerevisiae deletion strains, locus YEL061C, strain CIN8, active compounds read low): 1.02
normalized growth (S. cerevisiae deletion strains, locus YER110C, active compounds read low): 1.03
normalized growth (S. cerevisiae deletion strains, locus YER155C, strain BEM2, active compounds read low): 1.08 [resistant] (active)
normalized growth (S. cerevisiae deletion strains, locus YER167W, strain BCK2, active compounds read low): 1.02
normalized growth (S. cerevisiae deletion strains, locus YGL078C, strain dbp3, active compounds read low): 0.976
normalized growth (S. cerevisiae deletion strains, locus YGL086W, strain mad1, active compounds read low): 0.97
normalized growth (S. cerevisiae deletion strains, locus YGL248W, strain PDE1, active compounds read low): 1.01
normalized growth (S. cerevisiae deletion strains, locus YGR078C, strain PAC10, active compounds read low): 1.02
normalized growth (S. cerevisiae deletion strains, locus YGR135W, strain pre9, active compounds read low): 0.984
normalized growth (S. cerevisiae deletion strains, locus YGR229C, strain SMI1, active compounds read low): 1.02
normalized growth (S. cerevisiae deletion strains, locus YGR252W, strain gcn5, active compounds read low): 1.06
normalized growth (S. cerevisiae deletion strains, locus YHR030C, strain SLT2, active compounds read low): 1.03
normalized growth (S. cerevisiae deletion strains, locus YHR079C, strain IRE1 (second series), active compounds read low): 0.968
normalized growth (S. cerevisiae deletion strains, locus YHR094C, strain hxt1, active compounds read low): 0.992
normalized growth (S. cerevisiae deletion strains, locus YHR129C, strain ARP1, active compounds read low): 1.06
normalized growth (S. cerevisiae deletion strains, locus YHR200W, strain rpn10, active compounds read low): 0.968
normalized growth (S. cerevisiae deletion strains, locus YIL066C, strain RNR3, active compounds read low): 1.01
normalized growth (S. cerevisiae deletion strains, locus YIL073C, strain SPO22, active compounds read low): 0.984
normalized growth (S. cerevisiae deletion strains, locus YIL125W, strain kgd1, active compounds read low): 0.982
normalized growth (S. cerevisiae deletion strains, locus YIR030C, strain dcg1, active compounds read low): 0.982
normalized growth (S. cerevisiae deletion strains, locus YJL095W, strain BCK1, active compounds read low): 0.997
normalized growth (S. cerevisiae deletion strains, locus YJL134W, strain LCB3, active compounds read low): 1.03
normalized growth (S. cerevisiae deletion strains, locus YJL168C, strain set2, active compounds read low): 0.993
normalized growth (S. cerevisiae deletion strains, locus YJL187C, strain SWE1 (second series), active compounds read low): 1.01
normalized growth (S. cerevisiae deletion strains, locus YJR043C, strain POL32, active compounds read low): 1.02
normalized growth (S. cerevisiae deletion strains, locus YJR075W, strain HOC1, active compounds read low): 1
normalized growth (S. cerevisiae deletion strains, locus YKL009W, strain mrt4, active compounds read low): 0.98
normalized growth (S. cerevisiae deletion strains, locus YKL068W, active compounds read low): 1.01
normalized growth (S. cerevisiae deletion strains, locus YKL085W, strain MDH1 (second series), active compounds read low): 0.978
normalized growth (S. cerevisiae deletion strains, locus YKL085W, strain MDH1, active compounds read low): 0.978
normalized growth (S. cerevisiae deletion strains, locus YKL190W, strain CNB1, active compounds read low): 1.02
normalized growth (S. cerevisiae deletion strains, locus YKR001C, strain vps1, active compounds read low): 1.02
normalized growth (S. cerevisiae deletion strains, locus YLR039C, strain RIC1, active compounds read low): 1.35 [resistant] (active)
normalized growth (S. cerevisiae deletion strains, locus YLR058C, strain SHM2, active compounds read low): 1.02
normalized growth (S. cerevisiae deletion strains, locus YLR102C, strain apc9, active compounds read low): 0.997
normalized growth (S. cerevisiae deletion strains, locus YLR262C, strain YPT6, active compounds read low): 1.45 [resistant] (active)
normalized growth (S. cerevisiae deletion strains, locus YLR268W, strain sec22, active compounds read low): 0.929
normalized growth (S. cerevisiae deletion strains, locus YLR330W, strain CHS5, active compounds read low): 1.04
normalized growth (S. cerevisiae deletion strains, locus YLR342W, strain FKS1 (second series), active compounds read low): 1.03
normalized growth (S. cerevisiae deletion strains, locus YLR371W, strain rom2, active compounds read low): 0.999
normalized growth (S. cerevisiae deletion strains, locus YLR418C, strain cdc73, active compounds read low): 1.02
normalized growth (S. cerevisiae deletion strains, locus YML016C, strain PPZ1, active compounds read low): 1.03
normalized growth (S. cerevisiae deletion strains, locus YML032C, strain rad52, active compounds read low): 0.986
normalized growth (S. cerevisiae deletion strains, locus YML124C, strain tub3, active compounds read low): 0.983
normalized growth (S. cerevisiae deletion strains, locus YMR078C, strain ctf18, active compounds read low): 1.03
normalized growth (S. cerevisiae deletion strains, locus YMR223W, strain ubp8, active compounds read low): 0.994
normalized growth (S. cerevisiae deletion strains, locus YMR263W, strain SAP30, active compounds read low): 1.01
normalized growth (S. cerevisiae deletion strains, locus YMR307W, strain GAS1, active compounds read low): 1.17
normalized growth (S. cerevisiae deletion strains, locus YNL067W, strain RPL9B, active compounds read low): 1.01
normalized growth (S. cerevisiae deletion strains, locus YNL128W, strain TEP1, active compounds read low): 1.04
normalized growth (S. cerevisiae deletion strains, locus YNL153C, strain GIM3, active compounds read low): 0.999
normalized growth (S. cerevisiae deletion strains, locus YNL233W, strain BNI4, active compounds read low): 0.996
normalized growth (S. cerevisiae deletion strains, locus YNL250W, strain rad50, active compounds read low): 0.966
normalized growth (S. cerevisiae deletion strains, locus YNL271C, strain bni1, active compounds read low): 1.01
normalized growth (S. cerevisiae deletion strains, locus YNL298W, strain CLA4, active compounds read low): 0.989
normalized growth (S. cerevisiae deletion strains, locus YNL307C, strain MCK1, active compounds read low): 1.01
normalized growth (S. cerevisiae deletion strains, locus YNL322C, strain KRE1, active compounds read low): 1.02
normalized growth (S. cerevisiae deletion strains, locus YNR052C, strain pop2, active compounds read low): 0.976
normalized growth (S. cerevisiae deletion strains, locus YOL006C, strain TOP1, active compounds read low): 0.814
normalized growth (S. cerevisiae deletion strains, locus YOL012C, strain htz1): 1.61
normalized growth (S. cerevisiae deletion strains, locus YOL147C, strain pex11, active compounds read low): 0.989
normalized growth (S. cerevisiae deletion strains, locus YOR061W, strain CKA2, active compounds read low): 1.02
normalized growth (S. cerevisiae deletion strains, locus YOR069W, strain VPS5, active compounds read low): 1.03
normalized growth (S. cerevisiae deletion strains, locus YOR136W, strain idh2, active compounds read low): 0.976
normalized growth (S. cerevisiae deletion strains, locus YOR144C, strain elg1, active compounds read low): 0.988
normalized growth (S. cerevisiae deletion strains, locus YOR184W, strain ser1, active compounds read low): 0.975
normalized growth (S. cerevisiae deletion strains, locus YOR316C, strain cot1, active compounds read low): 0.99
normalized growth (S. cerevisiae deletion strains, locus YPL055C, strain LGE1, active compounds read low): 1.03
normalized growth (S. cerevisiae deletion strains, locus YPL241C, strain CIN2, active compounds read low): 1.04
normalized growth (S. cerevisiae deletion strains, locus YPR119W, strain clb2, active compounds read low): 0.99
normalized growth (S. cerevisiae deletion strains, locus YPR141C, strain kar3, active compounds read low): 0.986
normalized growth (S. cerevisiae deletion strains, locus YPR163C, strain tif3, active compounds read low): 1.01
normalized growth (S. cerevisiae deletion strains, locus YPR167C, strain met16, active compounds read low): 0.977
normalized growth (S. cerevisiae deletion strains, strain wtn01, active compounds read low): 0.969
normalized growth (S. cerevisiae strains, strain wild type, active compounds read low): 1
